Measurements reported in ChEMBL document CHEMBL3988442, “University of Dundee, Small-Polar-MMV Screening Library” (2021).
In all, about 69,000 compounds went through this assay and about 1,000 (1.4%) showed an effect of 50% or more. The sample as a whole holds a higher share of strong results than the screen did.

Tested on: Leishmania donovani
Test: Leishmania intramacrophage assay
Type: functional, organism-based
Design: scale not given: in the data most compounds retested in dose-response had high values

SMILES	Percent Effect (30.3 µM, […]) [%]	Percent Effect (30 µM, 30.03 µM) [%]
Cc1cc(CC(C)NC2CCN(CC(C)C)CC2)[nH]n1 (centres undefined)	19.46	–
Cc1cc(N2CCC(NC(C)Cc3ccsc3)CC2)nc(N)n1 (centres undefined)	71.35	–
CC(C)CN1CCC2(COCc3cnc(-c4ccccc4)nc32)C1.O=C(O)C(F)(F)F (centres undefined)	36	–
CCCN1CCC(c2nc3ccc(C)cn3n2)CC1.O=C(O)C(F)(F)F	17.32	–
Cc1ccc(O[C@@H]2C[C@H]3CN(C(=O)Cc4ccccn4)CCN3C2)cc1.O=C(O)C(F)(F)F.O=C(O)C(F)(F)F	11.94	–
c1ccc(-c2ncc(CN3CCC4(CCNCC4)C3)cn2)cc1	24.37	–
Oc1cccc2ccc(CN3CCC4(CCNCC4)C3)nc12	61.55	–
CC(C)NC(=O)c1ccc2c(c1)C1(CCN(C)CC1)C(=O)N2.O=C(O)C(F)(F)F	1.546	–
Cc1ccc(CN2CCO[C@H]3[C@@H](OCc4cccnc4)CC[C@@H]32)o1.O=C(O)C(F)(F)F.O=C(O)C(F)(F)F	19.54	–
Fc1cnccc1CN1CCC2(CCNCC2)C1	25.89	–
Cc1cc(N2CCC(NC(C)Cc3ccsc3)CC2)nc(C)n1 (centres undefined)	70.01	–
Cc1cccc(CN2C(=O)C[C@H]3[C@@H]2CCN3Cc2nccs2)n1.O=C(O)C(F)(F)F.O=C(O)C(F)(F)F	2.484	–
O=C(O)C(F)(F)F.O=C1Nc2ccccc2C12CCN(Cc1nccs1)CC2	18.81	–
COc1ccc(-n2nnnc2C2(NCc3ccco3)CCCCC2)cc1	-17.59	–
O=C(O)C(F)(F)F.O=C(O)C(F)(F)F.c1cncc(OC[C@@]23CCO[C@@H]2CCN(Cc2cccs2)C3)c1	13.49	–
CC(C)N(C)Cc1cncc2c1CCN(Cc1cccs1)C2.Cl.Cl.Cl	7.349	–
Cc1ccc(N2CCC3(CN(CCO)CCC3(F)F)C2)nn1.O=C(O)C(F)(F)F (centres undefined)	39.18	–
Cc1ccc(C(=O)N2C[C@H](N3CCOCC3)[C@@H]3OCCC[C@@H]32)cn1.O=C(O)C(F)(F)F.O=C(O)C(F)(F)F	2.104	–
COc1cccc(Cn2cc(C3=CCN(CCO)CC3)cn2)c1	22.79	–
Cc1noc(C)c1CN1CC[C@H]2C[C@@H](c3nccs3)O[C@@H]2C1	–	15.1

SMILES	Percent Effect (30.3 µM, […]) [%]	Percent Effect (30 µM, 30.03 µM) [%]
Cc1cccc(-c2ncc(CNC(C)Cc3ccncc3)cn2)c1 (centres undefined)	-22.9	–
OCCN1CCC(F)(F)C2(CCN(c3cccnc3)C2)C1 (centres undefined)	51.95	–
COCCN1C[C@@H]2CN(Cc3cccc(C)n3)C[C@@H]2C1=O.O=C(O)C(F)(F)F	–	25.64
Fc1cnc(N2CCCC3(CCN(Cc4ccoc4)C3)C2)nc1.O=C(O)C(F)(F)F.O=C(O)C(F)(F)F (centres undefined)	13.62	–
COCC1CC2(CCN(CC3CC3)CC2)CN1Cc1ccccn1.O=C(O)C(F)(F)F.O=C(O)C(F)(F)F (centres undefined)	40.82	–
Cl.Cl.Fc1ccc2c(c1)C1(CCNCC1)CC2NC1CC1 (centres undefined)	27.52	–
Cc1cccc(-c2ncc(CNC(C)Cc3ncccc3C)cn2)c1 (centres undefined)	-19.51	–
CC(C)CCN1C[C@@H]2OCCN(c3ncc(F)cn3)[C@@H]2C1.O=C(O)C(F)(F)F	-5.572	–
CCOC(=O)N1CCC(NC(C)Cc2cc(C)n[nH]2)CC1 (centres undefined)	11.64	–
FC1(F)CCNCC12CCN(c1cccnc1)C2.O=C(O)C(F)(F)F.O=C(O)C(F)(F)F (centres undefined)	9.392	–
CC(Cc1cccc(F)c1)NCc1cnc(N2CCN(C)CC2)nc1 (centres undefined)	97.99	–
CCS(=O)(=O)NC[C@]12COC[C@H]1CN(Cc1cccnc1OC)C2.O=C(O)C(F)(F)F.O=C(O)C(F)(F)F	-3.146	–
Cc1cc(CC(C)NC2CCSCC2)[nH]n1 (centres undefined)	3.441	–
CN1[C@H]2CC[C@@H]1CN(c1cc(Sc3cccs3)nc(N)n1)CC2	2.015	–
Cl.NC(=O)N1CC2(CCNCC2)c2cc(Cl)ccc21	–	2.936
Cc1cccc(C)c1NC(=O)CNC(C)Cc1ccsc1 (centres undefined)	11.71	–
Cc1oncc1C(=O)N1CC[C@H]2[C@H](C[C@@H](CN3CCCC3)N2C)C1.O=C(O)C(F)(F)F.O=C(O)C(F)(F)F	25.5	–
COCC1CC2(CCN(Cc3cccnc3)CC2)CN1C(C)C (centres undefined)	20.26	–
CCc1ncc(CN(CCc2ccccc2)Cc2cccs2)cn1.O=C(O)CC(O)(CC(=O)O)C(=O)O	-1.419	–
